# Laboratory results published in the supplement of paper PMC10369915.
# Biological target: SHP2 N-SH2 domain T42A
# Experiment: log2 enrichment relative to wild-type ITIM peptide; higher = stronger binding
row,Binder,log2 enrichment
1,GFSVDYGELDF [PD-1 ITIM pTyr223 peptide variant V218G],0.152
2,VGSVDYGELDF [PD-1 ITIM pTyr223 peptide variant F219G],0.639
3,VFGVDYGELDF [PD-1 ITIM pTyr223 peptide variant S220G],-0.124
4,VFSVDYGGLDF [PD-1 ITIM pTyr223 peptide variant E225G],-1.11
5,VFSVDYGELGF [PD-1 ITIM pTyr223 peptide variant D227G],-1.31
6,VFSVDYGELDG [PD-1 ITIM pTyr223 peptide variant F228G],-1.54
7,AFSVDYGELDF [PD-1 ITIM pTyr223 peptide variant V218A],0.0307
8,VFAVDYGELDF [PD-1 ITIM pTyr223 peptide variant S220A],-0.133
9,VFSADYGELDF [PD-1 ITIM pTyr223 peptide variant V221A],-1.17
10,VFSVAYGELDF [PD-1 ITIM pTyr223 peptide variant D222A],1.52
11,VFSVDYAELDF [PD-1 ITIM pTyr223 peptide variant G224A],1
12,VFSVDYGALDF [PD-1 ITIM pTyr223 peptide variant E225A],-0.501
13,VFSVDYGEADF [PD-1 ITIM pTyr223 peptide variant L226A],-1.51
14,VFSVDYGELDA [PD-1 ITIM pTyr223 peptide variant F228A],-1.56
15,TFSVDYGELDF [PD-1 ITIM pTyr223 peptide variant V218T],-0.0485
16,VTSVDYGELDF [PD-1 ITIM pTyr223 peptide variant F219T],0.41
17,VFTVDYGELDF [PD-1 ITIM pTyr223 peptide variant S220T],0.338
18,VFSTDYGELDF [PD-1 ITIM pTyr223 peptide variant V221T],-0.962
19,VFSVTYGELDF [PD-1 ITIM pTyr223 peptide variant D222T],0.636
20,VFSVDYTELDF [PD-1 ITIM pTyr223 peptide variant G224T],0.883

row,Binder,log2 enrichment
1,VFSVDYGETDF [PD-1 ITIM pTyr223 peptide variant L226T],-1.57
2,VFSVDYGELTF [PD-1 ITIM pTyr223 peptide variant D227T],-0.714
3,SFSVDYGELDF [PD-1 ITIM pTyr223 peptide variant V218S],0.0685
4,VFSVDYSELDF [PD-1 ITIM pTyr223 peptide variant G224S],0.528
5,VFSVDYGSLDF [PD-1 ITIM pTyr223 peptide variant E225S],-0.714
6,VFSVDYGESDF [PD-1 ITIM pTyr223 peptide variant L226S],-1.51
7,VFSVDYGELDS [PD-1 ITIM pTyr223 peptide variant F228S],-1.4
8,VCSVDYGELDF [PD-1 ITIM pTyr223 peptide variant F219C],-0.255
9,VFCVDYGELDF [PD-1 ITIM pTyr223 peptide variant S220C],-0.382
10,VFSCDYGELDF [PD-1 ITIM pTyr223 peptide variant V221C],-0.523
11,VFSVDYCELDF [PD-1 ITIM pTyr223 peptide variant G224C],-0.184
12,VFSVDYGCLDF [PD-1 ITIM pTyr223 peptide variant E225C],-0.897
13,VFSVDYGELCF [PD-1 ITIM pTyr223 peptide variant D227C],-0.854
14,VFSVDYGELDC [PD-1 ITIM pTyr223 peptide variant F228C],-1.54
15,NFSVDYGELDF [PD-1 ITIM pTyr223 peptide variant V218N],0.14
16,VNSVDYGELDF [PD-1 ITIM pTyr223 peptide variant F219N],0.243
17,VFNVDYGELDF [PD-1 ITIM pTyr223 peptide variant S220N],-0.0661
18,VFSNDYGELDF [PD-1 ITIM pTyr223 peptide variant V221N],-1.45
19,VFSVDYNELDF [PD-1 ITIM pTyr223 peptide variant G224N],-0.336
20,VFSVDYGENDF [PD-1 ITIM pTyr223 peptide variant L226N],-1.33

row,Binder,log2 enrichment
1,VFSVDYGELDN [PD-1 ITIM pTyr223 peptide variant F228N],-1.38
2,QFSVDYGELDF [PD-1 ITIM pTyr223 peptide variant V218Q],0.0173
3,VFQVDYGELDF [PD-1 ITIM pTyr223 peptide variant S220Q],-0.0797
4,VFSVDYQELDF [PD-1 ITIM pTyr223 peptide variant G224Q],-0.168
5,VFSVDYGQLDF [PD-1 ITIM pTyr223 peptide variant E225Q],0.0512
6,VFSVDYGEQDF [PD-1 ITIM pTyr223 peptide variant L226Q],-1.5
7,VFSVDYGELQF [PD-1 ITIM pTyr223 peptide variant D227Q],-0.79
8,VFSVDYGELDQ [PD-1 ITIM pTyr223 peptide variant F228Q],-1.43
9,VFDVDYGELDF [PD-1 ITIM pTyr223 peptide variant S220D],-0.682
10,VFSDDYGELDF [PD-1 ITIM pTyr223 peptide variant V221D],-1.38
11,VFSVDYDELDF [PD-1 ITIM pTyr223 peptide variant G224D],-0.746
12,VFSVDYGDLDF [PD-1 ITIM pTyr223 peptide variant E225D],-0.183
13,VFSVDYGELDD [PD-1 ITIM pTyr223 peptide variant F228D],-1.56
14,EFSVDYGELDF [PD-1 ITIM pTyr223 peptide variant V218E],-0.155
15,VFEVDYGELDF [PD-1 ITIM pTyr223 peptide variant S220E],-0.481
16,VFSEDYGELDF [PD-1 ITIM pTyr223 peptide variant V221E],-1.41
17,VFSVDYEELDF [PD-1 ITIM pTyr223 peptide variant G224E],-0.506
18,VFSVDYGEEDF [PD-1 ITIM pTyr223 peptide variant L226E],-1.51
19,VFSVDYGELDE [PD-1 ITIM pTyr223 peptide variant F228E],-1.51
20,VHSVDYGELDF [PD-1 ITIM pTyr223 peptide variant F219H],0.536
